For assay [1], the target named is Cytochrome P450 2C19 (Homo sapiens) (UniProt P33261). The assay is described as follows: Cytochrome P450 Family 2 Subfamily C Member 19 (CYP2C19) small molecule antagonists: luciferase reporter qHTS assay (AID 1671197). Also: nearly all actives have a fitted effect of over 65% in size. As to activity change, negative = inhibition: series mostly up to about 120 µM. Put shortly: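 Quantitative high-throughput screen of the Tox21 library using CYP2C19 with proluciferin substrate. Reaction: NADPH regeneration, 37C, 1 h, after 10 min compound preincubation at room temperature. Readout: luminescence.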
A general note: A reporter such as luciferase makes a cellular process visible.

Assay [2] concerns the target Cytochrome P450 1A2 (Homo sapiens) (UniProt P05177). Briefly: Cytochrome P450 Family 1 Subfamily A Member 2 (CYP1A2) small molecule antagonists: luciferase reporter qHTS assay (AID 1671199). Also: nearly all actives have a fitted effect of over 50% in size. As to activity change, negative = inhibition: series mostly up to about 120 µM. Put shortly: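 Room-temperature CYP1A2 reaction with proluciferin substrate: compounds added from DMSO, 10 min preincubation, NADPH regeneration for 1 h. Luciferin detection reagent then added; luminescence recorded as RLU.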

The target of assay [3] is Voltage-gated inwardly rectifying potassium channel KCNH2 (Homo sapiens) (UniProt Q12809). The assay is described as follows: Human Ether-a-go-go-Related Gene (hERG) channel small molecule antagonists: fluorescence cell-based qHTS assay (AID 1671200). Also: nearly all actives have a fitted effect of over 50% in size.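 As to activity change, negative = inhibition: hERG-expressing U2OS cells given a thallium stimulus after FluxOR II dye loading; series mostly up to about 77 µM.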 A digest of the protocol:
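Channel function was assessed by thallium flux. Cells seeded the previous day and kept at 37 C took up FluxOR II dye over 1 h in the dark at room temperature, then sat another 10 min before stimulation.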

The target in assay [4] is Cytochrome P450 3A4 (Homo sapiens) (UniProt P08684). Briefly: Cytochrome P450 Family 3 Subfamily A Member 4 (CYP3A4) small molecule antagonists: luciferase reporter qHTS assay (AID 1671201). Also: nearly all actives have a fitted effect of over 50% in size. As to activity change, negative = inhibition: series mostly up to about 120 µM. Put shortly: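 Compounds in DMSO were pin-transferred onto CYP3A4 enzyme-substrate mix and held 10 min at room temperature. NADPH regenerating solution started the reaction for 1 h; luciferin detection reagent stopped it, and luminescence was read after 20 min.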

Assay [5] deals with Cytochrome P450 2C9 (Homo sapiens) (UniProt P11712). Briefly: Cytochrome P450 Family 2 Subfamily C Member 9 (CYP2C9) small molecule antagonists: luciferase reporter qHTS assay (AID 1671198). Also: nearly all actives have a fitted effect of over 50% in size. As to activity change, negative = inhibition: series mostly up to about 120 µM. A digest of the protocol:
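Enzyme-substrate mix preincubated with compound 10 min at room temperature; reaction started with NADPH regeneration solution, 1 h 37C. Luminescent luciferin product read after 20 min detection reagent.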

Molecules are shown by their SMILES. Inconclusive results are not listed. Values without a mark were called inactive. Activity calls are given as the source filed them. Calls follow the shape of the dose curve; as a rule, active = well fitted curve in the direction sought with a large enough effect in the repeat runs; inconclusive = weak or mixed curves; inactive = no such curve, though single readings can be large; an effect the other way counts as inactive or inconclusive.
% is scaled to controls: 0 for no effect and ±100 for the full control effect; potency is read from the fitted curve at half-maximal effect.

Voltage-gated inwardly rectifying potassium channel KCNH2 (Homo sapiens), sequence (Q12809 whole entry, looked up): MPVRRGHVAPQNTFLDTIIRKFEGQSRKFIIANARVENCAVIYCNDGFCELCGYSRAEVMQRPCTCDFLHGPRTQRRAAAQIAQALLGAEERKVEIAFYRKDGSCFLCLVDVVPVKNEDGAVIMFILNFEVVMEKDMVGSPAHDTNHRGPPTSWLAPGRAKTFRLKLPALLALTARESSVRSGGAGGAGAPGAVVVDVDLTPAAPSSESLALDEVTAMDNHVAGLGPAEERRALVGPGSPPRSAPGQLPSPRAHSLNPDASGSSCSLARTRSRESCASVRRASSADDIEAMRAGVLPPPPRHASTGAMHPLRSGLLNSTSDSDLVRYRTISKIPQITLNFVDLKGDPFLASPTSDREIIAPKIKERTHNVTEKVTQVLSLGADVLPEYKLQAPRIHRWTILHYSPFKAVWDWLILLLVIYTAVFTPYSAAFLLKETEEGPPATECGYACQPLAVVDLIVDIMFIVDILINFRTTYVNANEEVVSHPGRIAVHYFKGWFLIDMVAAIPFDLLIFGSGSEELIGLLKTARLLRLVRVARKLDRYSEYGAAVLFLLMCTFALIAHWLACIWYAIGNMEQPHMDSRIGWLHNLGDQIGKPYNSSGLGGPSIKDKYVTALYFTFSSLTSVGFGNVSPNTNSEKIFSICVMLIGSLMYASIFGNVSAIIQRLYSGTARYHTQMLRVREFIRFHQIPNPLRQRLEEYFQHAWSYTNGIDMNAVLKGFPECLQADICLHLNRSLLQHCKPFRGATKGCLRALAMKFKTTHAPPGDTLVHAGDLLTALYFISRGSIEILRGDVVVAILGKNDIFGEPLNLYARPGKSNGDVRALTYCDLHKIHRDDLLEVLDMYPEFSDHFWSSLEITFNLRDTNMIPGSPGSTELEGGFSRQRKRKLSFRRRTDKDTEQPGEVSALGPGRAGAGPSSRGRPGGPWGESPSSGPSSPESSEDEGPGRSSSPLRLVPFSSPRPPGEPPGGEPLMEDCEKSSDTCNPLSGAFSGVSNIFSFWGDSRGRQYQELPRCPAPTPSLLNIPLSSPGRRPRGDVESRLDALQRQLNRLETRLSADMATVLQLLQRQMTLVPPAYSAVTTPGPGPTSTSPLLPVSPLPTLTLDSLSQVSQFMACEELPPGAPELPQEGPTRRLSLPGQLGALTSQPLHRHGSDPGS
Cytochrome P450 3A4 (Homo sapiens), sequence (P08684 whole entry, looked up): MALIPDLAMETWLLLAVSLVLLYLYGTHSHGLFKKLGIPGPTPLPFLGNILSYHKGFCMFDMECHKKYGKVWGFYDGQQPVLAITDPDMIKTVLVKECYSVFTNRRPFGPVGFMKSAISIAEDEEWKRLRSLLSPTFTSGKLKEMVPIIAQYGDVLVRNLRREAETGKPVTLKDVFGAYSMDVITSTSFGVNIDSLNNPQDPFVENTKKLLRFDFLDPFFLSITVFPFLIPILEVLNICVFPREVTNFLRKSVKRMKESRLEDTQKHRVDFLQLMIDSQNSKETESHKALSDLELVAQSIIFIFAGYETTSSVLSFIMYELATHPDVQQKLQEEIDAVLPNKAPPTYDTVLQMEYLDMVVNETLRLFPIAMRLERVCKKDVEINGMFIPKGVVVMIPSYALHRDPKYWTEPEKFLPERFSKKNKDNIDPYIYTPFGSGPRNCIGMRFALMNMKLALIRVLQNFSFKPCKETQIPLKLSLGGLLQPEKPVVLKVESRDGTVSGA
Cytochrome P450 2C9 (Homo sapiens), sequence (P11712 whole entry, looked up): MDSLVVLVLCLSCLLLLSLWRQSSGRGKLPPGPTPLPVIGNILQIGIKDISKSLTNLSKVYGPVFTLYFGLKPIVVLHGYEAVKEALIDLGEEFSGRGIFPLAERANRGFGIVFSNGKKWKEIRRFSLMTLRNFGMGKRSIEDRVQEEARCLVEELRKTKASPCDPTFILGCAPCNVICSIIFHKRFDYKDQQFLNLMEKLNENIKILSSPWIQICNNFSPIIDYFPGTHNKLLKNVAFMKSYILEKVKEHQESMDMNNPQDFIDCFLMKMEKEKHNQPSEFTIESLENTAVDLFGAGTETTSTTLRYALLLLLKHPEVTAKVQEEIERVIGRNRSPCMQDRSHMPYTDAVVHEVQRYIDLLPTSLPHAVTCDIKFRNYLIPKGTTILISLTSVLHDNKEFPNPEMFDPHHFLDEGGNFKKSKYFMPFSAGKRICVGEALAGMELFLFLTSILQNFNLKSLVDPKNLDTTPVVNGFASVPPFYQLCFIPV
Cytochrome P450 1A2 (Homo sapiens), sequence (P05177 whole entry, looked up): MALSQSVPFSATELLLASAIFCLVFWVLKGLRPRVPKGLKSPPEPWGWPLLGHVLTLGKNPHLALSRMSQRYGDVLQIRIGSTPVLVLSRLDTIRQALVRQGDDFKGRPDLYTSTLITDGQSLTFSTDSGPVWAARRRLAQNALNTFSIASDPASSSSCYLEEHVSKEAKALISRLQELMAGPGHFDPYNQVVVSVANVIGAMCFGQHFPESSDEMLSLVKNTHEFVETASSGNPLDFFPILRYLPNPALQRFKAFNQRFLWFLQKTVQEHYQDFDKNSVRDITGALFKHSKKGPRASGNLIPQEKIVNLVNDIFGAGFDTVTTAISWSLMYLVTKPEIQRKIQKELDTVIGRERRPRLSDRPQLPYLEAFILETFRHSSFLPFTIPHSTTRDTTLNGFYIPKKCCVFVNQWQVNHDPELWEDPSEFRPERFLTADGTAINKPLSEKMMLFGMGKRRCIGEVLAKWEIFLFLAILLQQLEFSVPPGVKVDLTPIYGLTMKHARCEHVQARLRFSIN
Cytochrome P450 2C19 (Homo sapiens), sequence (P33261 whole entry, looked up): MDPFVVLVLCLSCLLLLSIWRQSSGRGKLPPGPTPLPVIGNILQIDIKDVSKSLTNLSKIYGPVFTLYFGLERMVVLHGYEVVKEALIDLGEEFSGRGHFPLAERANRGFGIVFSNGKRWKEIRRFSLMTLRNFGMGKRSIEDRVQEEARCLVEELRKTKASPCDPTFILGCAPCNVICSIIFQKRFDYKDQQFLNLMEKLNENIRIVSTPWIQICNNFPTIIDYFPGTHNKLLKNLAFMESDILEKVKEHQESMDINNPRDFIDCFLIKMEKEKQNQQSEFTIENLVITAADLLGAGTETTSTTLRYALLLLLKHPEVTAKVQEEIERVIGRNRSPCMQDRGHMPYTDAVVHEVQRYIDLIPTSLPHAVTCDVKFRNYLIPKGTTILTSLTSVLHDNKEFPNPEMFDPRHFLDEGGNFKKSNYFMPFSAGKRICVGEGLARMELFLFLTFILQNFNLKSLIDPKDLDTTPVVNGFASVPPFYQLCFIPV

As for `O=C(O)CCc1nc(-c2ccccc2)c(-c2ccccc2)o1`, the Potency result in assay [1], in assay [2], in assay [3] and in assay [4] was “inactive” throughout.
As for `COc1ncnc(NS(=O)(=O)c2ccc(N)cc2)c1OC`, the Potency result in assay [1], in assay [2], in assay [3] and in assay [4] was “inactive” in each case.
Take `CCCCCCCCCI`: the Potency entry in assay [1], in assay [2], in assay [3] and in assay [4] was “inactive” each time.
Turning to `COc1ccccc1Oc1c(NS(=O)(=O)c2ccc(C(C)(C)C)cc2)nc(-c2ncccn2)nc1OCCO`, the Potency entry in assay [1], in assay [2], in assay [3] and in assay [4] was “inactive” in each case.
As to `Cc1cc(=O)c2c(O)c3c(O)cc(=O)c4c3c3c(cc(O)c1c23)C(C)(C)C=4O`, the Potency entry in assay [1] and in assay [2] was “inactive” in each case. Moreover, in assay [3], the activity change, negative = inhibition is -4.56% [at 15.8 µM].
In the case of `C[C@H]1c2cccc(O)c2C(O)=C2C(=O)[C@]3(O)C(O)=C(C(N)=O)C(=O)[C@@H](N(C)C)[C@@H]3[C@@H](O)[C@@H]21`, the Potency result in assay [1], in assay [2], in assay [3] and in assay [4] was “inactive” throughout.
For `CCC(=O)OC`, the Potency entry in assay [1], in assay [2], in assay [3] and in assay [4] was “inactive” each time.
Consider `CS(=O)(=O)c1ccc(-c2cn3ccccc3n2)cc1`, for which the Potency in assay [1] was 24.5 µM (active); in assay [2] it was 0.456 µM (active). The Potency entry in assay [3] and in assay [4] was “inactive” each time.
As to `C=C1c2cccc(O)c2C(O)=C2C(=O)[C@]3(O)C(O)=C(C(N)=O)C(=O)[C@@H](N(C)C)[C@@H]3[C@@H](O)[C@H]12`, the Potency entry in assay [1], in assay [2], in assay [3] and in assay [4] was “inactive” throughout.
For the molecule `CCCCCCCC/C=C\CCCCCCCCO`, the Potency result in assay [1], in assay [3] and in assay [4] was “inactive” throughout. In assay [2], the Potency was 28.2 µM (active).
Consider `CCCCCCCCC(CCCCCC)C(=O)O` (centres undefined), for which the Potency in assay [1] is 35.6 µM (active). Also, the Potency entry in assay [2], in assay [3] and in assay [4] was “inactive” in each case.
For the molecule `CN(C)CCN1C(=O)c2ccccc2N(C)c2ccccc21`, the Potency entry in assay [1], in assay [2], in assay [3] and in assay [4] was “inactive” in each case.
As to `COc1cc(C(=O)NC2CCN(C)CC2)ccc1Nc1ncc2c(n1)N(C1CCCC1)CC(F)(F)C(=O)N2C`, in assay [1], the Potency was 51.7 µM (active). The Potency result in assay [2] and in assay [3] was “inactive” each time.
For `Cc1cc(O)ccc1O`, the Potency in assay [1] is 25.5 µM (active). Also, the Potency entry in assay [2] and in assay [3] was “inactive” in each case.
As to `CCCCCC[C@@H](O)C/C=C\CCCCCCCC(=O)O`, the Potency result in assay [2], in assay [3] and in assay [4] was “inactive” in each case.
Take `CCC(C)COC(C)=O` (centres undefined): the Potency result in assay [2], in assay [3] and in assay [4] was “inactive” in each case.
With `O=c1cc(-c2ccccc2)oc2cc(O)cc(O)c12`, the Potency entry in assay [3] is “inactive”. Also, in assay [4], the Potency is 17.8 µM (active).
With `CC(C)(O)c1ccc(CNC(=O)c2cccnc2Oc2ccc3nonc3c2)cc1`, in assay [3], the Potency entry is “inactive”.
Turning to `C1C[C@@H]2[C@H]3CC[C@H](C3)[C@@H]2C1`, the Potency entry in assay [5] and in assay [3] was “inactive” throughout.
For `Cc1ccccc1S`, the Potency was 45.2 µM (active) in assay [5] and 50.7 µM (active) in assay [2]. The Potency entry in assay [3] and in assay [4] was “inactive” in each case.
Consider `CCOC(=O)OC(C)OC(=O)[C@@H]1N2C(=O)[C@@H](NC(=O)[C@H](N)c3ccccc3)[C@H]2SC1(C)C` (some centres undefined), for which, in assay [3], the Potency result was “inactive”.
With `CC(CCC(=O)O)C(=O)O` (centres undefined), the Potency entry in assay [3] and in assay [4] was “inactive” each time.
Turning to `CCC1NC(=O)c2cc(S(N)(=O)=O)c(Cl)cc2N1` (centres undefined), the Potency result in assay [3] was “inactive”.
As to `OCCN1CCN(CCCN2c3ccccc3Sc3ccc(Cl)cc32)CC1`, the Potency in assay [3] is 2.68 µM (active).
Regarding `CCCCOc1ccc(OCCCN2CCOCC2)cc1`, the Potency entry in assay [2] and in assay [4] was “inactive” each time.
Turning to `O=C(O)CCCCCCCCCCCBr`, the Potency result in assay [5], in assay [2], in assay [3] and in assay [4] was “inactive” throughout.
Consider `CC/C=C1/OC(=O)c2ccccc21`, for which the Potency in assay [2] was 5.51 µM (active). Besides, the Potency entry in assay [3] and in assay [4] was “inactive” throughout.
Regarding `COc1ccccc1N1CCN(CC(O)COc2cccc3ccccc23)CC1` (centres undefined), in assay [3], the Potency is 1.9 µM (active). In addition, in assay [4], the Potency entry is “inactive”.
For the molecule `CC1(C)[C@@H](OC(=O)CCC(=O)O)CC[C@]2(C)[C@H]3C(=O)C=C4[C@@H]5C[C@@](C)(C(=O)O)CC[C@]5(C)CC[C@@]4(C)[C@]3(C)CC[C@@H]12`, the Potency entry in assay [3] is “inactive”.
With `OC1(c2ccccc2)CCNCC1`, the Potency result in assay [5], in assay [2], in assay [3] and in assay [4] was “inactive” in each case.
On to `Oc1cc2c(cc1O)[C@H]1c3ccc(O)c(O)c3OC[C@@]1(O)C2`, for which the Potency in assay [2] is 36 µM (active). Besides, the Potency entry in assay [3] was “inactive”.
`CN1C[C@H](C(=O)N[C@]2(C)O[C@@]3(O)[C@@H]4CCCN4C(=O)[C@H](Cc4ccccc4)N3C2=O)C[C@@H]2c3cccc4[nH]cc(c34)C[C@H]21`: in assay [2], the Potency entry is “inactive”.
With `CCOC(=O)C1=C(C)NC(C)=C(C(=O)OC)C1c1cccc(Cl)c1Cl` (centres undefined), the Potency entry in assay [3] was “inactive”.
With `O=c1c(O)c(-c2ccc(O)cc2)oc2cc(O)cc(O)c12`, in assay [3], the Potency entry is “inactive”.
In the case of `NNC(=O)CP(=O)(c1ccccc1)c1ccccc1`, the Potency entry in assay [2] and in assay [3] was “inactive” each time.
As to `FC(F)(F)c1ccccc1Cl`, the Potency entry in assay [5], in assay [2], in assay [3] and in assay [4] was “inactive” each time.
In the case of `CCC1(CO)COCOC1`, the Potency entry in assay [3] and in assay [4] was “inactive” in each case.
Take `CCn1cc(C(=O)O)c(=O)c2cc(F)c(N3CCNCC3)cc21`: the Potency entry in assay [5], in assay [2], in assay [3] and in assay [4] was “inactive” in each case.
As to `Nc1ncnc2c1ncn2[C@H]1CC[C@@H](CO)O1`, the Potency result in assay [5], in assay [3] and in assay [4] was “inactive” each time.
Take `CC(=O)Nc1ccc(C)cc1C`: the Potency entry in assay [5], in assay [2], in assay [3] and in assay [4] was “inactive” throughout.
For the molecule `Cc1ccc(Cl)c(Nc2ccccc2C(=O)O)c1Cl`, the Potency entry in assay [2], in assay [3] and in assay [4] was “inactive” in each case.
As to `CC(C)C(O)(c1ccc(OC(F)(F)F)cc1)c1cncnc1` (centres undefined), the Potency result in assay [3] is “inactive”.
For the molecule `CCC=CC#N`, the Potency result in assay [5], in assay [3] and in assay [4] was “inactive” throughout.
Consider `CC(C)COCC(CN(Cc1ccccc1)c1ccccc1)N1CCCC1` (centres undefined), for which, in assay [2], the Potency result is “inactive”.
On to `CO/N=C(/C(=O)N[C@@H]1C(=O)N2C(C(=O)O)=C(COC(N)=O)CS[C@H]12)c1ccco1`, for which the Potency entry in assay [2] and in assay [3] was “inactive” throughout.
Regarding `Nc1cccc2c1CN(C1CCC(=O)NC1=O)C2=O` (centres undefined), the Potency result in assay [3] is “inactive”.
As for `CC(=O)OCCN(CCOC(C)=O)c1ccc(N=Nc2ccc([N+](=O)[O-])cc2C#N)cc1`, the results for the Potency in assay [5], in assay [3] and in assay [4] were 15.9 µM (active), 17.4 µM (active) and 3.56 µM (active), respectively.
For the molecule `Nc1nnc(-c2ccc([N+](=O)[O-])o2)o1`, in assay [2], the Potency was 39.9 µM (active). Also, in assay [3], the Potency result is “inactive”.
For the molecule `CN1CCCC(n2nc(Cc3ccc(Cl)cc3)c3ccccc3c2=O)CC1` (centres undefined), in assay [2], the Potency entry is “inactive”.
As for `C[C@@H](CN(C)C)CN1c2ccccc2Sc2ccccc21`, the Potency in assay [3] is 9.52 µM (active).
As for `CC(C)C=O`, the Potency entry in assay [3] was “inactive”.
Turning to `CCCCCCCCCCC(=O)O`, the Potency result in assay [2] and in assay [3] was “inactive” in each case.
Take `Cc1ccc2c(Br)cc(Br)c(O)c2n1`: the Potency in assay [2] is 36.3 µM (active). For the same molecule, the Potency entry in assay [3] and in assay [4] was “inactive” throughout.
In the case of `O=C1CCCCCCCCCCOCCCCO1`, the Potency was 35.6 µM (active) in assay [2] and 39.9 µM (active) in assay [4].
